Unmarked numbers belong to inactive results.
Assay: E. coli growth modulation, two-sided OD650, primary screen, E. coli filamentation project, strain DRC41, 24 h (AID 1093);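 also: MC1000 strain lacking acrAB efflux and sulA so SOS filamentation is blocked; test concentration not given here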
Conditions: OD650, 24 h, higher = more signal, called active from +8 up or from −8 down

Structure (SMILES)	z-score
COc1cc2c(cc1O)C(c1ccc(CN3CCCC3)cc1)N(Cc1cc3c(cc1Br)OCO3)CC2 (stereo unspecified)	-3.03
CCCC[C@@H]1C[C@H]1[C@@H](NC(=O)c1cccs1)c1ccccc1C(F)(F)F	-0.0873
CCOC(=O)C1=C[C@@H](c2ccccc2)N(S(=O)(=O)c2ccc(C)cc2)[C@H]1c1ccc(OC)cc1	-0.685
C=CCC(OC(C)=O)[C@@H]1[C@@H](N(Cc2ccc(-c3cccc(C(F)(F)F)c3)o2)C(=O)Cc2ccc(OC)cc2)c2cc(OCCCO)ccc2N1C(=O)c1ccc(-c2ccccc2)cc1 (stereo partly specified)	-0.936
C=CC[C@@H](OC(=O)Nc1ccc(SC)cc1)c1ccc(O)c(F)c1	1.81
CCCCC=C[C@@H](NC(=O)OCc1ccccc1Cl)c1ccccc1	-1.48
C=CCC(OC(C)=O)[C@@H]1[C@@H](N(Cc2cccc3ccccc23)C(=O)Cc2ccc(OC)cc2)c2cc(OCCCO)ccc2N1C(=O)c1ccc(-c2ccccc2)cc1 (stereo partly specified)	-0.373
CCCC=C(CCC)[C@@H](NP(=O)(c1ccccc1)c1ccccc1)c1ccc(-c2ccccc2)cc1	-0.932
COCCCNC(=O)[C@@]1(CCC(=O)OC(C)(C)C)N=C(c2ccc(OCCCO)cc2)O[C@H]1c1ccccc1N=[N+]=[N-]	1.21
O=C(Cc1ccccc1)[C@H]1C2C=CCCC(c3ccccc3)=C2CN1Cc1ccccc1 (stereo partly specified)	2.42
COC(=O)[C@@]1(Cc2ccc(F)cc2)[C@H]2c3cc(C(=O)N4CCCC4)n(Cc4ccc(C)c(F)c4F)c3C[C@H]2CN1C(=O)c1ccccc1	-0.477
COc1ccc(C#Cc2ccc3c(c2)[C@]2(C(=O)N3)[C@H](C(=O)O)[C@H]3C(=O)O[C@H](c4ccccc4)[C@H](c4ccccc4)N3[C@@H]2c2ccc(O)cc2)cc1	0.781
CCC#CCN(Cc1ccccc1Br)[C@H](/C=C/C1CC1)[C@@H](O)Cc1ccccc1	1.35
COC(=O)[C@@]1(Cc2ccccc2)[C@H]2c3cc(C(=O)N(C)C)n(Cc4ccc(C)o4)c3C[C@H]2CN1C(=O)c1ccccc1	-1.64
CC(C)NC(=O)[C@@]1(C)c2ccccc2C(=O)N(Cc2ccc(OC(F)(F)F)cc2)[C@H]1c1ccc(CO)cc1	-1.55
COc1ccc([Si](C)(C)[C@@H]2[C@@H](CC(=O)N3CCC[C@H]3CO)O[C@]3(C(=O)N(Cc4cccc(N5C(=O)COc6ccccc65)c4)c4ccccc43)[C@H]2C)cc1	0.222
CCCC[C@@H](O)C1=C(COC)C[C@H]2C(=O)N(C)C(=O)[C@H]2[C@H]1CO	1.1
COc1ccc([Si](C)(C)[C@@H]2[C@@H](CC(=O)N(CCO)Cc3ccccc3)O[C@]3(C(=O)N(Cc4cccc(N5CCCCC5=O)c4)c4ccccc43)[C@H]2C)cc1	1.02

Structure (SMILES)	z-score
COc1ccc(CCNC(=O)[C@@]2(Sc3ccc(C)cc3)CC(=O)N(Cc3ccccc3C(F)(F)F)[C@@H]2c2ccc(CO)cc2I)cc1	0.404
[N-]=[N+]=Nc1ccccc1[C@@H]1OC(c2ccc(OCCCO)cc2)=N[C@]1(Cc1ccccc1)C(=O)N1CCCCC1	0.27
Cc1ccc(S[C@]2(C(=O)NCc3ccccc3)CC(=O)N(C3CCCCC3)[C@@H]2c2ccc(CO)cc2I)cc1	-0.455
COc1ccc([Si](C)(C)[C@H]2[C@H](CC(=O)N(CCO)Cc3ccccc3)O[C@@]3(C(=O)N(C)c4c(Br)cc(C)cc43)[C@@H]2C)cc1	0.114
[N-]=[N+]=Nc1ccccc1[C@@H]1OC(c2ccc(OCCCO)cc2)=N[C@]1(Cc1ccccc1)C(=O)O	0.779
CCCC1(C(=O)OC)C=C2C(=C(C)C(=O)C2C)CN1 (stereo unspecified)	-0.827
COCC(=C=CC[C@H](O)c1ccccc1OCCO)C[C@H](O)c1ccccn1	0.723
Oc1ccc2cc[n+](Cc3cc4c(cc3Br)OCO4)cc2c1	-0.603
CC(C)[Si]1(C(C)C)OCc2cc(C3CC3)nc(-c3ccc(Oc4ccccc4)cc3)c21	-0.26
[N-]=[N+]=Nc1ccccc1C[C@]1(C(=O)N2CCOCC2)COC(c2ccc(OCCCO)cc2)=N1	1.91
[N-]=[N+]=Nc1ccccc1C[C@@]1(C(=O)NCCN2CCOCC2)N=C(c2ccc(OCCCO)cc2)O[C@@H]1c1ccccc1N=[N+]=[N-]	-0.485
CCCCC(CC)C(O)C1C=CC2C(=O)N(C)C(=O)C2N1Nc1ccccc1 (stereo unspecified)	-0.931
O=C1N(CCS(=O)(=O)c2ccccc2)c2ccccc2[C@H]2OC(c3ccc(OCCCO)cc3)=N[C@@]12Cc1ccccc1	0.611
COc1ccc(C#Cc2ccc3c(c2)[C@]2(C(=O)N3)[C@H](c3ccc(O)cc3)N3[C@H](c4ccccc4)[C@H](c4ccccc4)OC(=O)[C@H]3[C@@H]2C(=O)Nc2nc3ccccc3s2)cc1	1.92
CCOc1cc(C(O)C2C=CC3C(=O)NC(=O)C3N2Nc2ccc(Cl)cc2Cl)ccc1O (stereo unspecified)	-0.847
Cc1ccc(S[C@]2(C(=O)NCC(F)(F)F)CC(=O)N(Cc3cc(C(F)(F)F)cc(C(F)(F)F)c3)[C@@H]2c2ccc(CO)cc2I)cc1	-0.3
C=CCC(OC(C)=O)[C@@H]1[C@@H](N(Cc2cc3ccccc3o2)C(=O)Cc2ccc(F)cc2)c2cc(OCCCO)ccc2N1C(=O)Cc1ccc2ccccc2c1 (stereo partly specified)	-1.16
CO[C@H]1O[C@H](CO)[C@@H](OC(=O)Nc2ccccc2)[C@H](OC(=O)c2cc3ccccc3[nH]2)[C@H]1OC(=O)c1cc2ccccc2[nH]1	0.0433
